From PubChem BioAssay (NCATS)
Results filed as inconclusive are left out. Calls of active or inactive are those of the source. Calls follow the shape of the dose curve; as a rule, active = well fitted curve in the direction sought with a large enough effect; inconclusive = small, poorly fitted or top-dose-only effect, or another doubt; inactive = no such curve, though single readings can be large; an effect the other way counts as inactive or inconclusive. *1 amine or outer side, *2 acyl side, *3 side chain or, on linkers, in order; H or OH if unused. Where a SMILES comes first, the peptide text is derived from it. [ ]: non-standard residue; d: D form. X4 = CC(C)=CCc1cc(C(O)C(N[*:1])C(=O)[*:2])ccc1O

Columns and labels:
[1] = target: Glutathione peroxidase 1 (Homo sapiens) (UniProt P07203); assay: Primary qHTS Assay for Inhibitors of Recombinant Selenoprotein Glutathione Peroxidase 1 (GPX1) (AID 1845191); also: nearly all actives have a fitted effect of over 65% in size; as to activity, negative = inhibition: % is scaled to controls: 0 for no effect and ±100 for the full control effect
Sequence of Glutathione peroxidase 1 (Homo sapiens) (P07203 whole entry, looked up): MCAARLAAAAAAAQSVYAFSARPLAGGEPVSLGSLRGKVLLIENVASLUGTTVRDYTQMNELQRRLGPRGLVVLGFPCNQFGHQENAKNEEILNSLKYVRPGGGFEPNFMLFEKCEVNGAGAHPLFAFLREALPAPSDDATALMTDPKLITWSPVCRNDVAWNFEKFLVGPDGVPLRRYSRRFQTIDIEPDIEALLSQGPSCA
In short: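 NADPH consumption tracked by fluorescence at 340/450 nm between t=0 and t=15 min, room temperature. Final mix: 10 nM GPX1, 100 nM glutathione reductase, 1 mM GSH, 0.5 mM NADPH, 0.5 mM cumene hydroperoxide, 0.01% BSA; 30 min compound–enzyme preincubation.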

[2] = target: Phospholipid hydroperoxide glutathione peroxidase GPX4 (Homo sapiens) (UniProt P36969); assay: Primary qHTS Assay for Inhibitors of Recombinant Selenoprotein Glutathione Peroxidase 4 (GPX4) (AID 1845192); also: nearly all actives have a fitted effect of over 65% in size; as to activity change, negative = inhibition: series mostly up to about 50 µM; % is scaled to controls: 0 for no effect and ±100 for the full control effect
Sequence of Phospholipid hydroperoxide glutathione peroxidase GPX4 (Homo sapiens) (P36969 whole entry, looked up): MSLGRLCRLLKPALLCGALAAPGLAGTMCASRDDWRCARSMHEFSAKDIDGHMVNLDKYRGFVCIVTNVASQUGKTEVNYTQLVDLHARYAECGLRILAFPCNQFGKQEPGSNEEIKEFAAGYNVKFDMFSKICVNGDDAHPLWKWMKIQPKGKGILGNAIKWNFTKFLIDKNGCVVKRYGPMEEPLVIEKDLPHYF
In short: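 NADPH consumption followed by fluorescence at 340/450 nm, t=0 and after 15 min at room temperature. Reaction started with cumene hydroperoxide (0.5 mM final) after 30 min compound–GPX4 preincubation; final 200 nM GPX4, 100 nM GR, 1 mM GSH, 0.5 mM NADPH.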

[3] = target: Luciferin 4-monooxygenase (Photinus pyralis) (UniProt P08659); assay: Primary firefly luciferase (FLuc) qHTS assay for identification of artifact compounds. (AID 1845220); also: nearly all actives have a fitted effect of over 60% in size; also: potency is read from the fitted curve at half-maximal effect;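 as to activity change, negative = inhibition: series mostly up to about 54 µM; plate controls were DMSO vehicle for no effect and no enzyme for full effect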
In short: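 Compounds sat 15 min at room temperature with 10 uM luciferin and 10 uM ATP (pH 7.6 Tris acetate). Firefly luciferase (10 nM final) was then added, and luminescence was read 5 min later. Data normalized to no-enzyme and DMSO controls were Hill-fitted.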

[4] = Primary fluorescence-based thiol-reactive (MSTI) qHTS assay for identification of artifact compounds. (AID 1845221); also: nearly all actives have a fitted effect of over 65% in size; also: potency is read from the fitted curve at half-maximal effect;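 as to activity change, negative = thiol reactive: series mostly up to about 54 µM; thiol-reactive compounds lower the probe fluorescence signal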
In short: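 qHTS titration of compound; 4 uM MSTI, PBS pH 7.4, 2% DMSO; 1 h RT, dark; fluorescence 525/598 nm; normalized to Acetyl-MSTI and MSTI; 4-parameter Hill fit.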

[5] = system: Nanoluciferase (engineered Oplophorus gracilirostris luciferase); assay: Primary Nanoluciferase (NLuc) qHTS assay for identification of artifact compounds. (AID 1845222);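 also: series mostly up to about 54 µM; 0% = DMSO and -100% = no enzyme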
In short: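 Luminescence from secreted NLuc (filtered, 1:55-diluted S16 cell medium) read 5 min after Nano-Glo substrate; compounds preincubated 15 min, RT. Hill fits of inhibition normalized to DMSO and no-enzyme.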

[6] = Primary redox qHTS assay for identification of artifact compounds. (AID 1845223);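 also: 0% = DMSO and 100% = reference compound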
In short: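 Redox-cycling detection via DTT (250 uM final) oxidation coupled to Amplex Red (25 uM)/HRP (250 mU/mL) in HBSS. 15 min preincubation plus 30 min after DTT, room temperature. Ex/Em 525/598 nm; 4-parameter Hill fit against DMSO and 10 uM DA3003.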

CCC(C)C(=O)OC1CC(O)C23C4OCC5(C(O)CC2C1(C)C(O)O4)C3C(=O)CC1(C)C(c2ccoc2)CC2OC215 (stereo not given)
inactive: Potency [1] | Potency [2] | Potency [3] | Potency [4] | Potency [5] | Potency [6]

COC(=O)c1ccc(OC(CO)C(O)c2ccc(O)c(OC)c2)c(OC)c1 (stereo not given)
inactive: Potency [1] | Potency [2] | Potency [3] | Potency [4] | Potency [5] | Potency [6]

CC1(C)CC[C@]23CO[C@@]4(CCC5[C@@]6(C)CC[C@H](O[C@@H]7OC[C@H](O[C@@H]8O[C@H](CO)[C@@H](O)[C@H](O)[C@H]8O)[C@H](O)[C@H]7O[C@@H]7O[C@H](CO)[C@@H](O[C@@H]8O[C@H](CO)[C@@H](O)[C@H](O)[C@H]8O)[C@H](O)[C@H]7O)[C@@](C)(CO)C6CC[C@@]5(C)[C@]4(C)C[C@H]2OC2OCC(O)C(O)C2O)C3C1 (stereo not given in full)
inactive: activity, negative = inhibition [1] -19.2% [at 9.52 µM] | activity change, negative = inhibition [2] -5.8% [at 9.73 µM] | activity change, negative = inhibition [3] -1.22% [at 11.6 µM] | activity change, negative = thiol reactive [4] 227% [at 11.5 µM] | activity, negative = inhibition [5] 0% [at 11.6 µM] | redox activity (% of DA3003) [6] 2.43% [at 11.5 µM]

COc1cc(O)c2c(c1)C1=C[C@H](O)[C@@H](O)C[C@]1(C)OC2=O
inactive: Potency [1] | Potency [2] | Potency [3] | Potency [4] | Potency [6]

CC1(C)CC[C@]2(C(=O)O[C@@H]3O[C@H](CO)[C@@H](O)[C@H](O)[C@H]3O)CC[C@]3(C)C(=CCC4[C@@]5(C)C[C@@H](O)[C@H](O)[C@](C)(C(=O)O)C5CC[C@]43C)C2C1O (stereo not given in full)
inactive: Potency [1] | Potency [2] | Potency [3] | Potency [4] | Potency [6]

Cc1cc(Cl)ccc1COc1ccnn1-c1cc(C(=O)O)ccn1
inactive: Potency [1] | Potency [2] | Potency [3] | Potency [4] | Potency [6]

COC(=O)CCSCc1ccc(-c2onc(C)c2NC(=O)OC(C)c2ccccc2Cl)cc1 (stereo not given)
inactive: Potency [1] | Potency [2] | Potency [3] | Potency [4] | Potency [6]

CCOCc1nc2c(N)nc3ccccc3c2n1CC(C)(C)O
inactive: Potency [1] | Potency [2] | Potency [3] | Potency [4] | Potency [5] | Potency [6]

Cc1ccccc1C#Cc1ccc(CCC(=O)O)cc1
active: Potency [3] 4.26 µM
inactive: Potency [1] | Potency [2] | Potency [4] | Potency [6]

N[C@H]1Cc2ccccc2N(O)C1=O
inactive: Potency [1] | Potency [2] | Potency [3] | Potency [4] | Potency [6]

CC1(C(=O)O)CCCC2(C)C3CCC4CC3(CCC12)CC4=O (stereo not given)
inactive: Potency [1] | Potency [2] | Potency [3] | Potency [4] | Potency [6]

CC(C)N(CCCCOCC(=O)NS(C)(=O)=O)c1cnc(-c2ccccc2)c(-c2ccccc2)n1
inactive: Potency [1] | Potency [2] | Potency [3] | Potency [4] | Potency [6]

CCOC(=O)c1cc(C#N)c(N2CCC(C(=O)NS(=O)(=O)Cc3ccccc3)CC2)nc1C
inactive: Potency [1] | Potency [2] | Potency [3] | Potency [4] | Potency [6]

O=C(/C=C\n1cnc(-c2cc(C(F)(F)F)cc(C(F)(F)F)c2)n1)N1CC(F)(F)C1
inactive: Potency [1] | Potency [2] | Potency [3] | Potency [4] | Potency [6]

N=c1nc2n(cc1F)C1OC(CO)C(O)C1O2 (stereo not given)
inactive: Potency [1] | Potency [2] | Potency [3] | Potency [4] | Potency [5] | Potency [6]

CC(C)=CCc1cc(C(O)C2NC(=O)CNC(=O)C(Cc3c[nH]c4ccccc34)NC(=O)C3CCCN3C(=O)CNC(=O)C(C(C)C)NC(=O)CNC2=O)ccc1O (stereo not given) (cyclo(G[X4]GVGPW); configuration not given here)
inactive: Potency [1] | Potency [2] | activity change, negative = inhibition [3] -7.99% [at 11.6 µM] | activity change, negative = thiol reactive [4] 158% [at 11.5 µM] | redox activity (% of DA3003) [6] 10.2% [at 11.5 µM]

Cc1oc2ccccc2c1CNC(=O)NCc1cccs1
inactive: Potency [1] | Potency [2] | Potency [3] | Potency [4] | Potency [6]

C=C1[C@H](OC(C)=O)[C@H]2[C@@H](OC(C)=O)[C@](C)(OC(C)=O)C[C@]2(OC(C)=O)C(=O)[C@H](C)/C=C/C(C)(C)C(=O)[C@H](OC(=O)C(C)C)[C@H]1OC(C)=O
inactive: Potency [1] | Potency [2] | Potency [3] | Potency [4] | Potency [6]

Cc1ccc(S(=O)(=O)c2ccc([N+](=O)[O-])o2)cc1
inactive: Potency [1] | Potency [2] | Potency [3] | Potency [6]
active: Potency [4] 10.6 µM

O=C(c1ccc2nccnc2c1)N1CCCCC1
inactive: Potency [1] | Potency [2] | Potency [3] | Potency [4] | Potency [6]

O=C1NC(=O)C(c2cn(-c3ccccc3)nc2-c2ccc(F)cc2)N1 (stereo not given)
inactive: Potency [1] | Potency [2] | Potency [3] | Potency [4] | Potency [6]

CCC(COC)n1nnc2c(Nc3ccc(OC)cc3C)nc(C)cc21 (stereo not given)
inactive: Potency [1] | Potency [2] | Potency [3] | Potency [4] | Potency [6]
